Data from the supplement of paper PMC7156485.
Where a name gives a salt, the structure may show the parent alone. ± gives the standard deviation of the averaged measurements.

Tests used:
Details in all cases: concentration: 10 µM; 24 h
HCC1569 [1] = test: cell number relative to DMSO (% of DMSO); higher = more cells (less growth inhibition / toxicity)
Procedure, shortened: (§1)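 HCC1569 and TDF cells (800 per well, 384-well plates, RPMI with 10% FBS) were treated with compounds at 10 µM for 24 h at 37 °C, in triplicate. Cells were fixed in 3.7% formaldehyde and stained with a rabbit anti-H1.0 antibody, an AlexaFluor 647 secondary and DAPI; six fields per well were imaged at ×10. H1.0 nuclear intensity or cell number is expressed as percent of the plate DMSO control, taking the median of replicates. HCC1569 values were smoothed for positional effects.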

TDF [2] = test: as above
Procedure, shortened: as §1

TDF [3] = test: H1.0 immunofluorescence intensity relative to DMSO (% of DMSO); higher = stronger H1.0 induction, active = 120 or more
Procedure, shortened: as §1

HCC1569 [4] = test: H1.0 immunofluorescence intensity relative to DMSO (% of DMSO); higher = stronger H1.0 induction, active = 140 or more
Procedure, shortened: as §1
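Wherever H1.0 immunofluorescence intensity relative to DMSO is given: TDF is a line of transformed human dermal fibroblasts of mesenchymal origin.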
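Wherever cell number relative to DMSO is given: TDF denotes transformed human dermal fibroblasts of mesenchymal origin.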

Compound | cell number (HCC1569 [1]) | cell number (TDF [2]) | H1.0 immunofluorescence intensity (TDF [3]) | H1.0 immunofluorescence intensity (HCC1569 [4])
CNC(=O)Oc1ccc2c(c1)C1(C)CCN(C)C1N2C (centres undefined) [Physostigmine] | 104 | 104 | 102 (inactive) | 94.1 (inactive)
CC(C)C1(NC(=O)C2CC3c4cccc5[nH]cc(c45)CC3N(C)C2)OC2(O)C3CCCN3C(=O)C(Cc3ccccc3)N2C1=O (centres undefined) [Dihydroergocristine] | 104 | 100 | 90.4 (inactive) | 117 (inactive)
CC1CC(C)C(=O)C(C(O)CC2CC(=O)NC(=O)C2)C1 (centres undefined) [Cycloheximide] | 64.3 | 41.7 | 110 (inactive) | 139 (inactive)
CN(C)Cc1c[nH]c2ccccc12 [Gramine] | 96.9 | 99.3 | 94.1 (inactive) | 83 (inactive)
NCC(CP(=O)(O)O)c1ccc(Cl)cc1 (centres undefined) [Phaclofen] | 106 | 100 | 95.8 (inactive) | 79.9 (inactive)
COc1ccccc1CN[C@H]1C2CCN(CC2)[C@H]1C(c1ccccc1)c1ccccc1 | 95.3 | 97.3 | 105 (inactive) | 125 (inactive)
CC(C)Oc1cccnc1N(C)C1CCN(Cc2ccc(I)cc2)CC1 [RBI-257 maleate] | 100 | 98.1 | 94.8 (inactive) | 102 (inactive)
CC(C)NC(C)Cc1ccc(I)cc1.Cl (centres undefined) [Iofetamine hydrochloride] | 105 | 113 | 91.5 (inactive) | 91.7 (inactive)
CCN1CC2(OC(=O)c3ccccc3NC(C)=O)CCC(OC)C34C1C(CC23)C1(O)CC(OC)C2CC4C1(O)C2OC (centres undefined) [Lappaconitine] | 107 | 103 | 100 (inactive) | 94.3 (inactive)
CC(N)C(O)c1ccc(O)c(O)c1 (single isomer, unassigned; (-)) [(-)-alpha-Methylnorepinephrine] | 99.4 | 98.5 | 85.9 (inactive) | 93.1 (inactive)
COc1ccc2c(c1)C13CCCCC1C(C2)NCC3.Cl (centres undefined) [3-Methoxy-morphanin hydrochloride] | 99.1 | 107 | 97.3 (inactive) | 99.5 (inactive)
CC(C)(C)C1(O)CC2OC(=O)CC23C(=O)OC2OC(=O)C(O)C231 (centres undefined) [Bilobalide] | 99.9 | 109 | 96.7 (inactive) | 97.2 (inactive)
c1ccc2c3c([nH]c2c1)CNCC3 [Noreleagnine] | 103 | 108 | 92.6 (inactive) | 88.4 (inactive)
CC1=C(C)C(=O)C(CCC(C)(O)CCCC(C)CCCC(C)CCCC(C)C)=C(C)C1=O (racemic) | 99 | 104 | 98.7 (inactive) | 101 (inactive)
C=C1C2CC3(C1O)C1CC4C5(C)CCC(O)C4(C1N(CC)C5)C3CC2=O (centres undefined) [Songorine] | 101 | 108 | 90 (inactive) | 91.7 (inactive)
Cc1cccc(C)c1NC1=NCCCS1 [Xylazine] | 106 | 106 | 95.4 (inactive) | 106 (inactive)
CN(C)C(=O)Oc1cccc([N+](C)(C)C)c1.COS(=O)(=O)[O-] | 109 | 103 | 97.7 (inactive) | 98.3 (inactive)
C[N+]1(C)C2CC(OC(=O)C(CO)c3ccccc3)CC1C1OC12.[Br-] (single isomer, unassigned; (-)) [(-)-Scopolamine methyl bromide] | 104 | 98.8 | 95.7 (inactive) | 101 (inactive)
NC1CC1c1ccccc1 (centres undefined) [Tranylcypromine] | 102 | 117 | 109 (inactive) | 96 (inactive)
Br.COC1CC=C2CCN3CCC4=C(CC(=O)OC4)C23C1 (stereo not drawn) [Dihydro-beta-erythroidine hydrobromide] | 104 | 98.2 | 91.6 (inactive) | 93.8 (inactive)
O=C(O)c1nn(Cc2ccc(Cl)cc2Cl)c2ccccc12 [Lonidamine] | 107 | 96.2 | 94.3 (inactive) | 92.3 (inactive)
CC(C)(C)NCC(O)c1ccccc1Cl (centres undefined) [Tulobuterol] | 111 | 101 | 90.7 (inactive) | 114 (inactive)
COc1ccc(-n2nc(C(F)(F)F)cc2-c2ccc(Cl)cc2)cc1 | 104 | 106 | 87.5 (inactive) | 90.3 (inactive)
C#CCN(C)C(C)Cc1ccccc1.Cl [(R)-(-)-Deprenyl.HCl] | 104 | 103 | 97.8 (inactive) | 101 (inactive)
CCN(CC)c1ncnc2c1ncn2C1OC(COP(=O)([O-])OP(=O)([O-])C(Br)(Br)P(=O)([O-])O)C(O)C1O.[Na+].[Na+].[Na+] (centres undefined) | 102 | 101 | 92.6 (inactive) | 96.5 (inactive)
O=C(O)CCCc1ccc(N(CCCl)CCCl)cc1 [Chlorambucil] | 86.2 ± 2.5 | 85.1 ± 7.6 | 97.1 (inactive) | 98.4 (inactive)
